Laboratory results taken from paper PMC7862700, “An all-to-all approach to the identification of sequence-specific readers for epigenetic DNA modifications on cytosine”.

Key:
Test in all cases: DAPPL (digital affinity profiling via proximity ligation, sequencing); 10 mM Tris-HCl pH 7.5, 50 mM NaCl, 1 mM DTT, 4% glycerol, room temperature, 30 min; GST-TFs on glutathione beads, 16-mer random dsDNA library, 0.1% formaldehyde crosslink after washing; high values mean tight binding
FEV = target: T1, FEV (Homo sapiens, UniProt Q99581 1-238); settings: protein: recombinant; tags: N-terminal GST; dsDNA, one strand shown
T1 sequence: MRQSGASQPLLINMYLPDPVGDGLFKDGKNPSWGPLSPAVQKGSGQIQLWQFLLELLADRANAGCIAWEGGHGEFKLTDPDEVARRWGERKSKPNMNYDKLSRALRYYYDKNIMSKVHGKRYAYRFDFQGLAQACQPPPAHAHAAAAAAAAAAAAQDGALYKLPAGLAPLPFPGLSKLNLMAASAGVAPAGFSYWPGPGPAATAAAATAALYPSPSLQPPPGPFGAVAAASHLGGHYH
Outline: (§1)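 Human transcription factors were made in yeast as GST fusions, captured on glutathione beads and barcoded with DNA. With a tag-only sample included, the pool was incubated with 200 nmole of a random double-stranded 16-mer DNA library in Tris/NaCl/DTT/glycerol buffer at room temperature for 30 min, then crosslinked with 0.1% formaldehyde after washing, ligated by proximity, amplified and sequenced. For binding signal, each hexamer's read frequency for a factor is divided by its frequency for the tag-only sample.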

ETV5 = ETV5 (Homo sapiens, UniProt P41161 1-510); settings: protein: recombinant; tags: N-terminal GST; dsDNA, one strand shown
Sequence of ETV5 (P41161 whole entry): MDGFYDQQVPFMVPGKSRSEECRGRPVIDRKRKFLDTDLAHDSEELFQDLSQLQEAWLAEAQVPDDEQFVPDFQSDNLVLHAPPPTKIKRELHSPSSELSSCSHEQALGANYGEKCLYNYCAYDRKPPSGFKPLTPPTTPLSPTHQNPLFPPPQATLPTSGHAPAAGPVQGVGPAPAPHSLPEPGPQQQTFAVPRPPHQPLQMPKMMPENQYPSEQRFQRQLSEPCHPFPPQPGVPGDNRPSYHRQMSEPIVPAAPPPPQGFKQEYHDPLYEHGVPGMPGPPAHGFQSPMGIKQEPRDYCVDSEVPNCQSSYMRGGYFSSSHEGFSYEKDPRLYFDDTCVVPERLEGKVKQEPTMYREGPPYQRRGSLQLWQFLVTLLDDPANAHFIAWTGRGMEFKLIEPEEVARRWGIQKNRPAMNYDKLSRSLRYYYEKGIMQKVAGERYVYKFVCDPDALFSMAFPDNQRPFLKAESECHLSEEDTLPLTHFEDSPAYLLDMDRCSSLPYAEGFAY
Outline: as §1

HSF1 = HSF1 (Homo sapiens, UniProt Q00613 1-529); settings: protein: recombinant; tags: N-terminal GST; chain copies: 3; dsDNA, one strand shown
Sequence of HSF1 (Q00613 whole entry): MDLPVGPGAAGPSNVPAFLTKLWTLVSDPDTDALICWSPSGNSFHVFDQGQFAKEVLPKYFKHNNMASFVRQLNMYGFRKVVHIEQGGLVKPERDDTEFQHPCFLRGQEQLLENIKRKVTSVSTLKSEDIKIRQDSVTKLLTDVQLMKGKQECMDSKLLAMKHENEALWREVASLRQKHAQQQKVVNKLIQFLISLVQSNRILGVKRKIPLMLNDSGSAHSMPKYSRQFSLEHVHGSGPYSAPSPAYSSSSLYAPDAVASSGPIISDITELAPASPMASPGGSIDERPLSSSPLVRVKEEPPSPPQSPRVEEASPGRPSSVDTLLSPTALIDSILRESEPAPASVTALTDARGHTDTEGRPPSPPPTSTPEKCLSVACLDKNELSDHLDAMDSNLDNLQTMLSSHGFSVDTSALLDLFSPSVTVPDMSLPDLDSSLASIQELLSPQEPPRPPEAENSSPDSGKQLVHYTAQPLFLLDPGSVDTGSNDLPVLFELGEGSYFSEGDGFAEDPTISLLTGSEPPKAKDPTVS
Outline: as §1

SPIC = target: T2, SPIC (Homo sapiens, UniProt Q8N5J4 1-248); settings: protein: recombinant; tags: N-terminal GST; dsDNA, one strand shown
T2 sequence: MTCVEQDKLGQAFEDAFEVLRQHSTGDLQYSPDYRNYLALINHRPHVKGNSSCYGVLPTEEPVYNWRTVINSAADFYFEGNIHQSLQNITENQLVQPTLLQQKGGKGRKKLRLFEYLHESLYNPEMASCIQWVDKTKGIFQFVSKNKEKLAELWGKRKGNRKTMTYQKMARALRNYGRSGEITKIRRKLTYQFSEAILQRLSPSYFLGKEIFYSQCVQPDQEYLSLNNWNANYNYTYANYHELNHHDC
Outline: as §1

ELF4 = ELF4 (Homo sapiens, UniProt Q99607 1-663); settings: protein: recombinant; tags: N-terminal GST; dsDNA, one strand shown
Sequence of ELF4 (Q99607 whole entry): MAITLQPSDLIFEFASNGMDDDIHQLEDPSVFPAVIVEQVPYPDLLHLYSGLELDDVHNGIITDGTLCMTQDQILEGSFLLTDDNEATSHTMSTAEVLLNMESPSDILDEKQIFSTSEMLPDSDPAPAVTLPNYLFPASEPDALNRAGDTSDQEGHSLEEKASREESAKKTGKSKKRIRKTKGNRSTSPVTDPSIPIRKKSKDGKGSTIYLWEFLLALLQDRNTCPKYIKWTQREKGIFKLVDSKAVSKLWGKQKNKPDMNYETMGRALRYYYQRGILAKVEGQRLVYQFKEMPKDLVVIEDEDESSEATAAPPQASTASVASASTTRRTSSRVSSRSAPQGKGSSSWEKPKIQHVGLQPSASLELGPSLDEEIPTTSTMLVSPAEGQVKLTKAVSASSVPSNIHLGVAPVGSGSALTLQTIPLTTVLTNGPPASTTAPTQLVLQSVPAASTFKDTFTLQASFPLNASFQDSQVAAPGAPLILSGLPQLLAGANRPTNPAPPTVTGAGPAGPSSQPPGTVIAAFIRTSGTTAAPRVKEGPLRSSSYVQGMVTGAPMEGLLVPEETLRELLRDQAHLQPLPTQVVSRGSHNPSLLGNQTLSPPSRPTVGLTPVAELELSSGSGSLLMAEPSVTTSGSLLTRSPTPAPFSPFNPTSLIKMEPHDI
Outline: as §1

ELK4 = target: T3, ELK4 (Homo sapiens, UniProt P28324-2 1-405); settings: protein: recombinant; tags: N-terminal GST; dsDNA, one strand shown
T3 sequence: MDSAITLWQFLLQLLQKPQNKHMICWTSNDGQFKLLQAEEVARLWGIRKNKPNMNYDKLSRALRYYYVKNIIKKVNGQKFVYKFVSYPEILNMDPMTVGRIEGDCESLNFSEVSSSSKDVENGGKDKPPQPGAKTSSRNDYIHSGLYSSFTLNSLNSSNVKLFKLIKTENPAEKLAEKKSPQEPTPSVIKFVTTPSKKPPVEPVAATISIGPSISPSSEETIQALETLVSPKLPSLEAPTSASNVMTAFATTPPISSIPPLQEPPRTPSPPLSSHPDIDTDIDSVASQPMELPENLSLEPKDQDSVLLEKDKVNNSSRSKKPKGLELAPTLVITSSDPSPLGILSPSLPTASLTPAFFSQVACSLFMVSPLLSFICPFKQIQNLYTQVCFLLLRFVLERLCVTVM
Outline: as §1

ETV2 = target: T4, ETV2 (Homo sapiens, UniProt O00321 1-342); settings: protein: recombinant; tags: N-terminal GST; dsDNA, one strand shown
T4 sequence: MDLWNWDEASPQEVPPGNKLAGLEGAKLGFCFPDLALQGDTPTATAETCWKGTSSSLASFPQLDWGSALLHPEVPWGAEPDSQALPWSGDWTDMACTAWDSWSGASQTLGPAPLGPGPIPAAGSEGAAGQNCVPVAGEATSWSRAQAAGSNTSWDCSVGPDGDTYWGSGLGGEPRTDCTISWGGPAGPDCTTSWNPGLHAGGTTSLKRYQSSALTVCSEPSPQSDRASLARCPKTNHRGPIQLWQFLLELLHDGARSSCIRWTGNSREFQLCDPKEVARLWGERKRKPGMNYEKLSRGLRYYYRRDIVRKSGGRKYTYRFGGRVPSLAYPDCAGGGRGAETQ
Outline: as §1

ELF3 = target: T5, ELF3 (Homo sapiens, UniProt P78545 1-371); settings: protein: recombinant; tags: N-terminal GST; dsDNA, one strand shown
T5 sequence: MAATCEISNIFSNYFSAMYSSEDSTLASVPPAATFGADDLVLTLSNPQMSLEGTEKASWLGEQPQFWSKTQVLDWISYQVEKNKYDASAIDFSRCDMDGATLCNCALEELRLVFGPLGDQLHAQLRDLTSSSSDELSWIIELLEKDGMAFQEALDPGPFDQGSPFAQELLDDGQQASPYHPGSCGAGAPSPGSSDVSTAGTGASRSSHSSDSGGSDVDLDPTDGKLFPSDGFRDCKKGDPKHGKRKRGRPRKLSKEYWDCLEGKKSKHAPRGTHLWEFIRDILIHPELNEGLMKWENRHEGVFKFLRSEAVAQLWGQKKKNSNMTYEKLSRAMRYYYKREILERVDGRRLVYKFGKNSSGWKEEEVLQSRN
Outline: as §1

CRX = CRX (Homo sapiens, UniProt O43186 1-299); settings: protein: recombinant; tags: N-terminal GST; dsDNA, one strand shown
Sequence of CRX (O43186 whole entry): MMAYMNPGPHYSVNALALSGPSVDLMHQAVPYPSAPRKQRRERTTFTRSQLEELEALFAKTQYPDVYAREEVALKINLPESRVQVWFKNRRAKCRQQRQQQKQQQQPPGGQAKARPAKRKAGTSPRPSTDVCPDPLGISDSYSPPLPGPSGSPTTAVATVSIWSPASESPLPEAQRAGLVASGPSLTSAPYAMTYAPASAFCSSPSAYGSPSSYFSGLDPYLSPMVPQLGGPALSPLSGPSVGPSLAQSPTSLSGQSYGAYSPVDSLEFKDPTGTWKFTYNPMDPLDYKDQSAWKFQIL
Outline: as §1

ETV1 = ETV1 (Homo sapiens, UniProt P50549 1-477); settings: protein: recombinant; tags: N-terminal GST; dsDNA, one strand shown
Sequence of ETV1 (P50549 whole entry): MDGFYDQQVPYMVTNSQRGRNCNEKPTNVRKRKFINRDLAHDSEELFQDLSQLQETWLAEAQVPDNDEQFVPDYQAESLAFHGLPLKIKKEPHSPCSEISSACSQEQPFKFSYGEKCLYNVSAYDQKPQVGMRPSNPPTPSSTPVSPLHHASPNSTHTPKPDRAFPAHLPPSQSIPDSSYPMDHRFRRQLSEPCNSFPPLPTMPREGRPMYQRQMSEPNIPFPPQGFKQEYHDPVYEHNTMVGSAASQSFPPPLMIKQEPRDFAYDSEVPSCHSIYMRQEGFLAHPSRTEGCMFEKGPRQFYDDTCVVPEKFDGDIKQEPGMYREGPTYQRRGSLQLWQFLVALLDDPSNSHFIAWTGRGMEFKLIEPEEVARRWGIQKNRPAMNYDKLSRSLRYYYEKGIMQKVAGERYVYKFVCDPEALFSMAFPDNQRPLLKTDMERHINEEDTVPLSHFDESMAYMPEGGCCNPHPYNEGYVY
Outline: as §1

ERF = target: T6, ERF (Homo sapiens, UniProt P50548 1-548); settings: protein: recombinant; tags: N-terminal GST; dsDNA, one strand shown
T6 sequence: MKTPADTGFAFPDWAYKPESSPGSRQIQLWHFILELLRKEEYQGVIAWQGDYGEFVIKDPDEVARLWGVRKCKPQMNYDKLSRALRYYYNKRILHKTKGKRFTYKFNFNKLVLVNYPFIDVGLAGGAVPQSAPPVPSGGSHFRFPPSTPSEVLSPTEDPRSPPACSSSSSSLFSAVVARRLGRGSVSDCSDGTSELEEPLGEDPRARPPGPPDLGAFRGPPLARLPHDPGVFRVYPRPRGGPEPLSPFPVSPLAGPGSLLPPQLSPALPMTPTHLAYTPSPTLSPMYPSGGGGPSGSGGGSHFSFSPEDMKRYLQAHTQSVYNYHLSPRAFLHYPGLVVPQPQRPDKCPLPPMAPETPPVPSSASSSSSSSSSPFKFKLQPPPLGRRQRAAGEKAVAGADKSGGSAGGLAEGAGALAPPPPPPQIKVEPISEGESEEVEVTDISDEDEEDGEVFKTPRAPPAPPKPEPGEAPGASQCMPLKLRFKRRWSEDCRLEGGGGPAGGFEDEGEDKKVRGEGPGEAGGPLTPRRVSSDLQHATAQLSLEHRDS
Outline: as §1

ETV3L = target: T7, ETV3L (Homo sapiens, UniProt Q6ZN32 1-361); settings: protein: recombinant; tags: N-terminal GST; dsDNA, one strand shown
T7 sequence: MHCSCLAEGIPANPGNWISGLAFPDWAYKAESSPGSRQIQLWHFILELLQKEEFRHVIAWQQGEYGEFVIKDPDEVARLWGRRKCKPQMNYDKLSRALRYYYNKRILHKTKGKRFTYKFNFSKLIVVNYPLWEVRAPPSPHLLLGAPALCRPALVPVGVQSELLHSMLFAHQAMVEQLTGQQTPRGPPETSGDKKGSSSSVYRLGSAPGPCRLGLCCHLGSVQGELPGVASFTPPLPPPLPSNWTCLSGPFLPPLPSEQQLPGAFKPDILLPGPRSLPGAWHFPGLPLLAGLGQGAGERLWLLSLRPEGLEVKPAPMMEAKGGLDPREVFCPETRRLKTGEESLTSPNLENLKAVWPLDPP
Outline: as §1

ETS2 = target: T8, ETS2 (Homo sapiens, UniProt P15036 1-469); settings: protein: recombinant; tags: N-terminal GST; dsDNA, one strand shown
T8 sequence: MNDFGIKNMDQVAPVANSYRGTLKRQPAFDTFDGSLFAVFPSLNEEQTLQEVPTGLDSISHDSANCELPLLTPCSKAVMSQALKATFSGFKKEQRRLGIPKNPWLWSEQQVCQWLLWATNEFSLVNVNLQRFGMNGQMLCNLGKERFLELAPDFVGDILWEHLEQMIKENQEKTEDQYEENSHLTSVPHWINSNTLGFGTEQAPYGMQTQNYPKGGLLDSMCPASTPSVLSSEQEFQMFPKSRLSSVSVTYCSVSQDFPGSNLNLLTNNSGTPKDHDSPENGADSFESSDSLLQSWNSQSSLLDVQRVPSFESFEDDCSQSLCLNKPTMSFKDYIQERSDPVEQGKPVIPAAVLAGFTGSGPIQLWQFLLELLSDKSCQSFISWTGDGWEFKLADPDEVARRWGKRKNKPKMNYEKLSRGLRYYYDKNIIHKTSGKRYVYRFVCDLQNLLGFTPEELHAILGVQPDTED
Outline: as §1

SPDEF = target: T9, SPDEF (Homo sapiens, UniProt O95238 1-335); settings: protein: recombinant; tags: N-terminal GST; dsDNA, one strand shown
T9 sequence: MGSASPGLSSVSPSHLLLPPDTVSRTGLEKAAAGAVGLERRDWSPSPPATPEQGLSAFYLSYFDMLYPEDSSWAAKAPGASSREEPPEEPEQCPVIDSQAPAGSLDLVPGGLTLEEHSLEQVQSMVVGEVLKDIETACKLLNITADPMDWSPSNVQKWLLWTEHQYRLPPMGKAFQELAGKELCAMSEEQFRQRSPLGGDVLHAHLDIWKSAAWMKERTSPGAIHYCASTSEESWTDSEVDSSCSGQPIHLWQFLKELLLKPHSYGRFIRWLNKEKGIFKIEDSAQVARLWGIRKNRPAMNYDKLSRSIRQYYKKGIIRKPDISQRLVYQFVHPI
Outline: as §1

ETV7 = target: T10, ETV7 (Homo sapiens, UniProt Q9Y603 1-341); settings: protein: recombinant; tags: N-terminal GST; dsDNA, one strand shown
T10 sequence: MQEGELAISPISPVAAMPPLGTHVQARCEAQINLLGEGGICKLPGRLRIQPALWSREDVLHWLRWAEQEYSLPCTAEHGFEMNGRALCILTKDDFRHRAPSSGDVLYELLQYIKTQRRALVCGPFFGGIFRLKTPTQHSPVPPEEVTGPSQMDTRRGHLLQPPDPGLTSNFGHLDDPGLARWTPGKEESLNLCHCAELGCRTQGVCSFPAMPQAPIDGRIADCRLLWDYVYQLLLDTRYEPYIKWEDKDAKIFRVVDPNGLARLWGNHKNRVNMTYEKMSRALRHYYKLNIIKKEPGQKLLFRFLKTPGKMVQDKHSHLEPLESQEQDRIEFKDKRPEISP
Outline: as §1

ELF5 = target: T11, ELF5 (Homo sapiens, UniProt Q9UKW6-2 1-255); settings: protein: recombinant; tags: N-terminal GST; dsDNA, one strand shown
T11 sequence: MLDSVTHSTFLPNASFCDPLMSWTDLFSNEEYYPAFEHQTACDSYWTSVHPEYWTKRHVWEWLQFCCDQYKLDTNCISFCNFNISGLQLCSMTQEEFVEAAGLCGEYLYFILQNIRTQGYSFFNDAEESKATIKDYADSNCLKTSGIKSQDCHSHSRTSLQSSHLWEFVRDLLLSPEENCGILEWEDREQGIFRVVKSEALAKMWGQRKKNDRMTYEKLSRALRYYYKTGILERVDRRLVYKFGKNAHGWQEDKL
Outline: as §1

ETV3 = target: T12, ETV3 (Homo sapiens, UniProt P41162-2 1-143); settings: protein: recombinant; tags: N-terminal GST; dsDNA, one strand shown
T12 sequence: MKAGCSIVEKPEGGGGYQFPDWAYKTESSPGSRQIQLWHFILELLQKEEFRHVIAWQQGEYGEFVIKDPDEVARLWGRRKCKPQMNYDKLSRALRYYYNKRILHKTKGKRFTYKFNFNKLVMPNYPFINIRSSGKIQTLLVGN
Outline: as §1

ETV6 = ETV6 (Homo sapiens, UniProt P41212 1-452); settings: protein: recombinant; tags: N-terminal GST; dsDNA, one strand shown
Sequence of ETV6 (P41212 whole entry): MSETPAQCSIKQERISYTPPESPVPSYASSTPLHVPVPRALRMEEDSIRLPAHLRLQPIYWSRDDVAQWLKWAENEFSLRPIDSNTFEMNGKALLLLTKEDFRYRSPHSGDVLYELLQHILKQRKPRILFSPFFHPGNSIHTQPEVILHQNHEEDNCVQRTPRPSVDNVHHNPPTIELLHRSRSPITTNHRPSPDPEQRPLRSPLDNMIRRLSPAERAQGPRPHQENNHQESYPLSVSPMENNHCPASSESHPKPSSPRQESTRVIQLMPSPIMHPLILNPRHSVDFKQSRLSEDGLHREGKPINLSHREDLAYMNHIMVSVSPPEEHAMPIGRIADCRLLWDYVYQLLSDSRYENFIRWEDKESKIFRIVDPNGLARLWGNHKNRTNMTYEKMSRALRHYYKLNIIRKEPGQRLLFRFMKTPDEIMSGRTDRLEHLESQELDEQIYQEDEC
Outline: as §1

CTTTCC was tested, and the binding signal (FEV) was 2.15 fold enrichment (6-mer frequency, TF over GST control), the binding signal (ETV5) was 2.04 fold enrichment (6-mer frequency, TF over GST control) and the binding signal (HSF1) was 2.13 fold enrichment (6-mer frequency, TF over GST control). For the same sequence, the binding signal (SPIC) was 1.82 fold enrichment (6-mer frequency, TF over GST control), the binding signal (ELF4) was 1.9 fold enrichment (6-mer frequency, TF over GST control) and the binding signal (ELK4) was 1.94 fold enrichment (6-mer frequency, TF over GST control). For the same sequence, the binding signal (ETV2) was 2.11 fold enrichment (6-mer frequency, TF over GST control), the binding signal (ELF3) was 1.63 fold enrichment (6-mer frequency, TF over GST control) and the binding signal (CRX) was 1.54 fold enrichment (6-mer frequency, TF over GST control). For the same sequence, the binding signal (ETV1) was 1.91 fold enrichment (6-mer frequency, TF over GST control), the binding signal (ERF) was 1.82 fold enrichment (6-mer frequency, TF over GST control) and the binding signal (ETV3L) was 1.76 fold enrichment (6-mer frequency, TF over GST control). The binding signal (ETS2) was 2.1 fold enrichment (6-mer frequency, TF over GST control), the binding signal (SPDEF) was 1.96 fold enrichment (6-mer frequency, TF over GST control) and the binding signal (ETV7) was 1.64 fold enrichment (6-mer frequency, TF over GST control). For the same sequence, the binding signal (ELF5) was 2.39 fold enrichment (6-mer frequency, TF over GST control), the binding signal (ETV3) was 2.12 fold enrichment (6-mer frequency, TF over GST control) and the binding signal (ETV6) was 2.07 fold enrichment (6-mer frequency, TF over GST control).
